# Rows were chosen to be rich in hits. Some 6.3% of all compounds tested hit in one or more screens of this group.
# ATXN2 expr inh = Primary qHTS for Inhibitors of ATXN expression | HEK-293 ATXN2-luciferase reporter, luminescence, 24 h | Potency, µM (series often up to 57 µM), for inactives: at the highest dose activity change, negative = inhibition, usual class: inhibitors | actives 0.72% (n = 360,000); note: % is set by controls: 0 for no effect and ±100 for the full control effect; nearly all actives have a fitted effect of over 55% in size
#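 qHTS (up to 57 uM final) was run with 24 h compound exposure of reporter cells at 37 °C. Each well was multiplexed: SteadyGlo luminescence measured ATXN2-luciferase expression after a fluorogenic Gly-Phe-AFC viability readout (25 uM final).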
# Gal4-VP16 FLuc = VP16 counterscreen qHTS for inhibitors of ROR gamma transcriptional activity. Drosophila S2 Gal4-VP16 UAS-luciferase, luminescence, 20 h. Potency, µM (doses to about 53.6 µM), for inactives: at the top dose activity, negative = inhibition, usual class: inhibitors. actives 3.5% (n = 310,000). AID 2546, 2010;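 note: Gal4-VP16 expression switched on by copper sulfate through the metallothionein promoter; % is set by controls: 0 for no effect and ±100 for the full control effect; nearly all actives have a fitted effect of over 50% in size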
# TGFb inhibitor = qHTS for Inhibitors of TGF-b. HepG2 CAGA-GFP TGF-b/SMAD3 reporter, GFP fluorescence, 18 h; TGF-beta stimulated, 500 pg/mL final. Potency, µM (top dose mostly 46.1 µM), inactives show top-dose activity, negative = inhibition, most hits filed as inhibitors. actives 1.2% (n = 410,000). AID 588855, 2011; note: % is set by controls: 0 for no effect and ±100 for the full control effect; nearly all actives have a fitted effect of over 65% in size
#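 GFP signal (ex488/em500-530) from TGF-beta-stimulated HEPG2 CAGA-GFP cells, 500 pg/mL final, 18 h at 37 degrees C in DMEM plus 1% FBS, normalized to unstimulated and DMSO-stimulated controls.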
# RORg inh = qHTS for inhibitors of ROR gamma transcriptional activity; Nuclear receptor ROR-gamma (Mus musculus), P51450; Drosophila S2 Gal4-RORgamma UAS-luciferase reporter, 20 h; Potency, µM (doses to about 53.6 µM), for the others: at the highest dose activity change, negative = inhibition, actives largely listed as inhibitors; actives 5.4% (n = 310,000); AID 2551, 2010; note: % is set by controls: 0 for no effect and ±100 for the full control effect; nearly all actives have a fitted effect of over 60% in size
# Target sequence (P51450 whole entry, looked up, the tested form may be a part): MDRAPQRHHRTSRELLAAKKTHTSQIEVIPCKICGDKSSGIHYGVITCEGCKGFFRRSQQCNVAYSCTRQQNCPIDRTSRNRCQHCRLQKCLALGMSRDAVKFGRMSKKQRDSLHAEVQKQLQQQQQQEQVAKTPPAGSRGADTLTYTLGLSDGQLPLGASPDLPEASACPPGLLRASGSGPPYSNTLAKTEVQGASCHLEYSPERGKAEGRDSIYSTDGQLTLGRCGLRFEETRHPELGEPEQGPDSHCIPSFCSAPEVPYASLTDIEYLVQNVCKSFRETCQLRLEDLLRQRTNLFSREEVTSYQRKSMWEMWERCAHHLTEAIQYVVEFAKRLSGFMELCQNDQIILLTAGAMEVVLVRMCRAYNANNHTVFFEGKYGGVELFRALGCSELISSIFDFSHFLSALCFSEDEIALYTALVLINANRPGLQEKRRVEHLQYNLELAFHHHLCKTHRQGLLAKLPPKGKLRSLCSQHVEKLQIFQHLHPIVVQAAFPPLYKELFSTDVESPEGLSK
#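 A Gal4/UAS one-hybrid system in insect cells: metallothionein-promoter Gal4–ROR gamma fusion plus Photinus luciferase reporter. Copper sulfate 700 uM final, 20 hr ambient incubation, luminescent detection after 10 min with reagent.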
# S2 tox = Viability Counterscreen for Primary qHTS for Inhibitors of ATXN expression; S2 cells (HEK-293 line with an ATXN2-luciferase reporter) viability, CellTiter-Fluor protease fluorescence, 24 h; Potency, µM (doses to about 56.7 µM), usual class: cytotoxic; actives 0.49% (n = 400,000); AID 651635, 2014; note: nearly all actives have a fitted effect of over 40% in size
# HepG2 tox = qHTS for Inhibitors of TGF-b: Cytotox Counterscreen; HepG2 CAGA-GFP viability, ATP luminescence, 18 h; Potency, µM (highest dose often 46.1 µM), inactives show top-dose activity change, negative = cytotoxicity, hits mostly cytotoxic; actives 0.76% (n = 410,000); AID 588856, 2011
#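 HepG2 CAGA-GFP cells (1000/well, DMEM with 1% FBS) received compound, then TGF-beta at 500 pg/mL final, and were incubated 18 hours at 37 degrees C. Viability was read by CellTiter-Glo luminescence. Media-only wells were set as complete cell-killing and DMSO as no toxicity.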
# * marks the source's active call; other numbers are inactive results; i = inactive; ? = inconclusive; nt = not tested or not shown; ! = a repeat was not active. Calls come from the whole dose curve; as a rule, active = well fitted curve in the direction sought with a large enough effect; inconclusive = small, poorly fitted or top-dose-only effect, or another doubt; inactive = no such curve, though single readings can be large; an effect the other way counts as inactive or inconclusive. Potency is the fitted concentration of half-maximal effect.
SMILES,ATXN2 expr inh,Gal4-VP16 FLuc,TGFb inhibitor,RORg inh,S2 tox,HepG2 tox
NC(=O)c1ccccc1NS(=O)(=O)c1ccccc1,nt,3.2%,-19.6%,-2.9%,nt,-3.3%
CCCCCOc1ccccc1/C(=C\SC)n1ccnc1,-12.9%,nt,nt,nt,i,nt
O=C(Nc1nc2ccc(F)cc2s1)C1=COCCO1,?,nt,0.0%,nt,i,-51.7%
COc1cccc(NC(=O)c2cccc(N3C(=O)C4CCC(C)CC4C3=O)c2)c1 (stereo not drawn),0.3%,0.8%,21.0%,-2.9%,i,1.2%
COc1cc(OC)c(NC(=O)NCc2cccn2Cc2ccccc2)cc1Cl,?,nt,8.91µM*,nt,?,-0.5%
COc1ccc(-c2ccc(C(=O)NCC3CCOCC3)c3occc23)c(C)c1,-17.5%,nt,-9.1%,nt,?,-17.4%
COc1ccc(-n2c(C)cc(C(=O)COC(=O)Cc3n[nH]c(=O)c4ccccc34)c2C)cc1,-19.7%,?,-5.7%,-8.5%,i,-8.0%
Cc1ccc(-c2n[nH]c(=S)nc2-c2ccc(C)cc2)cc1,nt,?,-5.1%,5.01µM*,i,4.0%
CCN(CC)CCNC(=O)c1ccc2nc(-c3ccccc3)c(-c3ccc(CN4CCC(n5c(=O)[nH]c6ccccc65)CC4)cc3)nc2c1,27.3µM*,nt,nt,nt,nt,nt
CC(C)C[C@H](NC(=O)CNC(=O)c1cc(Cl)ccc1Cl)B1OC(=O)CC(CC(=O)O)(C(=O)O)O1 (stereo partly drawn),0.217µM*,nt,nt,nt,nt,nt
Cc1ncc2c(c1CNC(=O)c1cncs1)CCN(C(=O)c1cccc(-c3cccc(F)c3)c1)C2,nt,nt,nt,nt,i,nt
COc1ccc2ccccc2c1/C=N/NC(=O)c1cccc(Br)c1,5.3%,2.7%,-18.3%,-35.3%,i,-0.5%
Cc1ccc(-c2onc(C)c2C)cc1S(=O)(=O)N1CCC(C)CC1,nt,nt,?,nt,nt,-20.6%
O=c1c(Cl)c(Cl)cnn1-c1ccccc1,?,11.2µM*,?,10µM*,?,14.1µM*
COc1ccc(-c2csc(C(O)c3cccc(OC)c3)n2)cc1 (stereo not drawn),5.4%,nt,?,nt,i,-40.9%
NC(=S)N/N=C/c1ccc2c(c1)OCCO2,4.4%,?,-12.5%,11.2µM*,i,-14.3%
NNc1ccc(Cl)nn1,30.3%,?,?,10µM*,i,-42.4%
CCc1ccc(NC(=S)Nc2cc(C(=O)O)ccc2N2CC3CC(C2)c2cccc(=O)n2C3)cc1 (stereo not drawn),nt,?,-24.8%,10µM*,i,-16.5%
O=C(NCc1nc(-c2ccc(C(F)(F)F)cc2)no1)Nc1ccc(OC(F)(F)F)cc1,?,?,11.2µM*,2.0%,?,-90.1%
Cc1nc(NC(=O)/C=C/c2ccccc2)sc1C(=O)Nc1ccc(Cl)cc1,?,?,0.0%,-37.7%,nt,-63.7%
c1ccc(-c2ccc3c(c2)c2c4n3CCN=C4CCC2)cc1,-19.0%,?,27.1%,11.2µM*,i,-33.1%
COc1ccc(-c2nnc(NC(=O)c3ccc([N+](=O)[O-])o3)o2)c(OC)c1,-20.9%,6.31µM*,?,7.08µM*,i,-22.8%
C=CCn1c(SCC#N)nc2ccc(Cl)cc2c1=O,nt,nt,14.0%,nt,nt,-3.1%
O=C(NCCc1ccccc1)c1ccc2c(c1)OCCCO2,0.708µM*,0.631µM*,12.1%,0.355µM*,i,-27.9%
Cc1ccc(NCc2nc3ccccc3n2CCOc2ccccc2)cc1,19.1%,?,17.8µM*!,?,?,-28.8%
SMILES,ATXN2 expr inh,Gal4-VP16 FLuc,TGFb inhibitor,RORg inh,S2 tox,HepG2 tox
CCOC(=O)CSc1nnc([C@H](CC(C)C)NC(=O)OC(C)(C)C)o1,-5.3%,1.9%,-5.3%,12.6µM*,i,-25.3%
CN1CCCCCC1C(=O)NCC1Cc2cc(-c3cnccn3)ccc2O1 (stereo not drawn),nt,nt,nt,nt,i,nt
Cc1ccc(NC(=O)Nc2ccc3nc(N4CCN(C)CC4)cc(C)c3c2)cc1C,11.4%,nt,24.5%,nt,i,-19.8%
CCc1nc2cc(C(=O)N(C)CC3CCCN(C)C3)cc(NC(=O)c3ccccc3OC)c2n1C (stereo not drawn),nt,nt,nt,nt,i,nt
NS(=O)(=O)c1cccc2c1C(=O)c1cccc(O)c1C2=O,3.06µM*,nt,nt,nt,nt,nt
CCOC(=O)c1sc(NC(=O)CSc2nc(-c3ccco3)cc(C(F)(F)F)n2)c(C(=O)OCC)c1C,5.4%,nt,10.9%,nt,i,-3.2%
Cc1ccc(OCCNC(=O)[C@H]2O[C@@H](n3ccc(N)nc3=O)[C@H](O)[C@@H]2O)cc1C,8.3%,nt,5.7%,nt,i,4.7%
COc1ccc(OCC(=O)Sc2ccc(C)cc2)cc1,-6.3%,0.7%,3.7%,3.16µM*,i,-1.0%
CCOc1cccc(C(=O)Nc2ccc(-c3nc4cc(C)cc(C)c4o3)cc2)c1,?,nt,6.1%,nt,i,8.8%
CCOC(=O)C1CCCN(C(=O)c2cnn(-c3nccc(-c4cc(C)sc4C)n3)c2C)C1 (stereo not drawn),nt,nt,nt,nt,i,nt
O=C(c1ccc(F)cc1)C1CCN(CCn2c(=O)[nH]c3ccccc3c2=O)CC1,nt,-0.6%,nt,12.5%,nt,nt
